Screening data: PubChem, National Center for Advancing Translational Sciences (NCATS)
This is a sample that favours compounds with a hit; in the whole collection about 3.3% have one here.
LDHA block – LDHA (human) enzyme inhibition | activity change, % (values are at about 110 or 230 µM) | AID 1347041 | 480,000 compounds, 0.15% hits | purified LDHA, NADH/diaphorase-resazurin fluorescence; active compounds read low | P00338; in the data active means activity change below about -30%; inconclusive means mostly about -25% to -30%;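 further: plate controls were DMSO wells for no effect and wells without enzyme for full effect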
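Enzyme activity of human lactate dehydrogenase 5 (2 nM; 0.06 mM NADH, 0.2 mM pyruvate, 5 min, RT) is measured via a resazurin/diaphorase fluorescence readout of residual NADH.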
DRD3 antagonist – D3 dopamine receptor (human) antagonism; P35462; D3R cells, DiscoveRx beta-arrestin luminescence, antagonist mode; active compounds read low; max response, negative = inhibition, %; 360,000 compounds, 2.5% hits; AID 652054; in the data active means max response below about -50%; inconclusive means no clear call, values can overlap the other calls; further: on the % scale 0 is the no-effect control and ±100 the full control effect
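Cells plated overnight at 1500 cells/well, then exposed to library compounds with dopamine controls for 90 minutes at 37 degrees C. DiscoveRx reagent added for 30–60 minutes at room temperature; luminescence read, quantitative HTS format.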
PI5P4K alpha inh – inhibitors of human PI5P4K alpha | P48426 | PI5P4Kalpha enzyme, ADP-Glo luminescence, 60 min; active compounds read low | max response, % | 330,000 compounds, 1.2% hits; active means max response of -50% or lower; inconclusive means between -30% and -50%; inactive means -30% or higher; further: value at the top dose of about 77 µM; on the % scale 0 is the no-effect control and ±100 the full control effect
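Controls without substrate or without enzyme flank wells where PI5P4Kalpha converts substrate using 5 microM ATP (final). Incubation lasts 60 minutes at room temperature; ADP formed is read by ADP-Glo luminescence.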
PI4K2A block – PI4K2A (human) kinase inhibition | Q9BTU6 | purified PI4K2A, ADP-Glo luminescence, 1 h; active compounds read low | 420,000 compounds, 0.13% hits | AID 1346378 | activity change, negative = inhibition, % at 76.9 µM; in the data active means activity change below about -50%; inconclusive means mostly about -30% to -49%;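 further: -100% = wells without enzyme as full effect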
Target sequence (Q9BTU6 whole entry, looked up): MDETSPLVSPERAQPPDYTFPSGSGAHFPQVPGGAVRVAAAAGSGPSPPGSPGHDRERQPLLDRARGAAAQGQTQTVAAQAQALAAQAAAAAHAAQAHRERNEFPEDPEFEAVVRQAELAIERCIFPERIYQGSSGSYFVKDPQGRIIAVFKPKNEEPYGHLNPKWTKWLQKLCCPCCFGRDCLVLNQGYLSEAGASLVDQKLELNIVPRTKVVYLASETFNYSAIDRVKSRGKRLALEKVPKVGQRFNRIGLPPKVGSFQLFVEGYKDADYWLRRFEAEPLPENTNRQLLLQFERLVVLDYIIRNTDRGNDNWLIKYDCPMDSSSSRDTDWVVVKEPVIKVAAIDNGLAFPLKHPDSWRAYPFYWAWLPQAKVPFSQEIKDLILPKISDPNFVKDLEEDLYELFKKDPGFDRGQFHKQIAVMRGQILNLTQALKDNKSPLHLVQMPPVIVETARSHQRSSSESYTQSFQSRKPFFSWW
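Compounds are screened against recombinant PI4K2A using PI as substrate and ATP, the latter dispensed at 300 microM. Reactions run one hour at ambient temperature before ADP-Glo detection; full inhibition defined by wells lacking enzyme.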
DRD3 agonist – agonists of human D3 dopamine receptor; D3R DiscoveRx beta-arrestin cells, luminescence, 90 min; P35462; 410,000 compounds, 0.58% hits; max activation, %; in the data active means max activation above about 30%; further: 0% is about no effect
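Agonist mode: compounds and dopamine controls were applied to plated cells for 90 min at 37 degrees C after an overnight attachment at 1500 cells/well. Luminescent read-out followed 30 - 60 minutes at room temperature with DiscoveRx detection reagent.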
Starred values were filed as active, the others as inactive; ? = inconclusive; / = not tested or not shown; ! = repeats disagree.

SMILES | LDHA block | DRD3 antagonist | PI5P4K alpha inh | PI4K2A block | DRD3 agonist
O=C(Nc1cc(-c2cccc(Cl)c2)no1)c1noc2c1COc1ccccc1-2 | 8 | / | / | / | /
Cn1c(SCC(=O)c2ccc(-c3ccccc3)cc2)nnc1-c1ccco1 | -1 | 16 | -62* | -9 | 4
Nc1ccc(-c2nc3ccc(N)cc3[nH]2)cc1 | -1 | 8 | -19 | -2 | 2
CSc1nc(N2CCOCC2)c2c3c(sc2n1)CCC3 | -5 | -65* | -18 | 3 | 11
O=C(COc1ccc(Cl)cc1)Nc1ccc2c(c1)N(C(=O)c1cccnc1)CC2 | -1 | / | / | / | /
Cc1ccc(CNC(=O)c2cc(-c3ccccc3)n(Cc3cc(C)no3)n2)cc1 | 2 | 17 | -6 | 4 | 7
Cc1ccc(S(=O)(=O)CCC(=O)Nc2sccc2C#N)cc1 | 3 | -20 | 2 | 0 | -6
Clc1ccc(CN2CCN(c3ncnc4nc[nH]c34)CC2)c(Cl)c1 | -8 | / | / | / | /
Nc1ccc(C(=O)Nc2ccc3c(O)cc(S(=O)(=O)O)cc3c2)cc1 | 25 | 4 | -52* | -2 | 8
COC(=O)c1cccc(-c2ccc(C(c3c(C)[nH][nH]c3=O)c3c(C)[nH][nH]c3=O)o2)c1 | 24 | -12 | ? | ? | -5
c1ccc(N2CCN(c3nc4ccccc4n4cnnc34)CC2)cc1 | -4 | 31 | 2 | 3 | 0
CC(Cc1cccs1)N(Cc1ccccc1)C(=O)c1cc(S(=O)(=O)N(C)C)ccc1Cl (stereo not given) | 9 | / | / | / | /
CS(=O)(=O)c1ccc2nc(NC(=O)c3ccccc3Br)sc2c1 | -13 | -56* | -12 | -2 | -3
Cc1cc2nc(C(C)(C)C)c(Cc3ccccc3)n2c(C)c1Br | -12 | -97* | 2 | 1 | -21
COc1cc(C(C)N)ccc1OCCC(C)C (stereo not given) | -23 | / | / | / | /
CCC(=O)c1c[nH]c(C(=O)NCc2cccnc2)c1 | -5 | -22 | 3 | -3 | -10
O=C(OCCN1CCCCC1)c1ccccc1Br | 0 | -22 | 2 | -2 | -22
COc1cnc(-c2ccccn2)nc1Sc1c(Cl)cccc1Cl | -15 | -65* | / | 3 | -9
Cc1ccccc1CN1CCC(n2nccc2NC(=O)CCCc2ccccc2)CC1 | -2 | -80* | 4 | 0 | -3
CCN1CCN(c2nc3c(c(=O)[nH]c(=O)n3C)n2Cc2c(Cl)cccc2Cl)CC1 | -1 | / | / | / | /
COc1ccc(N2CCN(CC(O)COc3ccc(F)cc3)CC2)cc1 (stereo not given) | 2 | -66* | 7 | -4 | -20
COc1cc2c(cc1NC(=O)c1cc(-c3cccnc3)nc3ccc(C)cc13)oc1ccccc12 | 4 | 16 | / | -3 | 56*
COc1ccccc1NC(=O)CSc1nnc(-c2ccccn2)o1 | -1 | 12 | -21 | 4 | 32*
COc1ccccc1NC(=O)c1cc2ccc(O)cc2o/c1=N\O | -5 | -75* | -13 | 0 | -2
COc1cccc(OC)c1OCCN1CCN(C(c2ccccc2)c2ccccc2)CC1 | 3 | -109* | 5 | -5 | -6
SMILES | LDHA block | DRD3 antagonist | PI5P4K alpha inh | PI4K2A block | DRD3 agonist
OCCOCCN1CCN(C2=Nc3ccccc3Sc3ccccc32)CC1 | -10 | -66* | -3 | -1 | /
COc1cccc(C2CC(=O)Oc3c2c(=O)n(C)c2ccccc32)c1 (stereo not given) | 0 | / | / | / | /
Cc1ccc(-c2cc(C(=O)NC(C)C(=O)N(C)C)c3ccccc3n2)o1 (stereo not given) | 3 | / | / | / | /
CCCCN1C(C(=O)c2ccccc2)=C(OC(=O)c2ccco2)c2ccccc2S1(=O)=O | 2 | / | / | / | /
CCC(C)Nc1nc(Cl)nc(N(C#N)CN2C(=O)c3ccccc3S2(=O)=O)n1 (stereo not given) | -4 | -71* | -2 | 0 | -3
Cc1ccccc1C1C(C#N)=C2N=C(N)c3c(sc4c3CCCCC4)N2C2=C1C(=O)CC(C)(C)C2 (stereo not given) | 4 | -61* | / | 1 | -8
O=C[C@H](O)[C@@H](O)[C@H](O[C@H]1O[C@H](CO)[C@@H](O[C@H]2O[C@H](CO)[C@@H](O)[C@H](O)[C@H]2O)[C@H](O)[C@H]1O)[C@H](O)CO | / | / | / | / | 9
C=CCn1c(SCc2ccc(Br)cc2F)nc2cc(C(=O)O)ccc2c1=O | 3 | -9 | -61* | -5 | 13
CC1(c2nnc(Cc3ccccc3)o2)CC(c2cccc([N+](=O)[O-])c2)=NO1 (stereo not given) | 0 | 13 | 8 | 2 | 32*
O=c1[nH]c(=S)[nH]c2c1C(c1ccc(Br)cc1)c1c([nH]c(=S)[nH]c1=O)O2 | -77* | -5 | -75* | -56* | -1
CCS(=O)(=O)N1CCN(C(C)CCc2ccccc2)CC1 (stereo not given) | -19 | -51* | -5 | -4 | 14
O=C1/C(=C\c2ccccn2)SC(=S)N1c1ccc(S(=O)(=O)Nc2nccs2)cc1 | -11 | ? | -71* | 0 | -4
S=c1[nH]nc(-c2n[nH]c3c2CCC3)n1/N=C/C=C/c1ccccc1 | -11 | -115* | -24 | -5 | -6
CCNC(=O)Nc1ccc2c(c1)C(=O)N(C)[C@H]1CC[C@@H](CC(=O)NCCN3CCCC3)O[C@@H]1CO2 | / | / | / | -4 | /
COc1ccccc1C(=O)NCCCNC(=O)c1ccccn1 | -6 | -24 | 0 | 3 | -8
CC(/C=C1\SC(=S)N(NC(=O)c2ccc(C)cc2)C1=O)=C\c1ccccc1 | 4 | -52* | 1 | -10 | -7
COc1cc(O)c2c(c1)OC(c1ccc(O)cc1)CC2=O (stereo not given) | 4 | 27 | 1 | 1 | 13
N/C(=N\OC(=O)c1ccc(F)cc1)c1nonc1N | 1 | 12 | -17 | ? | -5
COc1ccc(C(=O)c2sc3nc(C)cc(-c4cccs4)c3c2N)cc1 | -2 | 9 | 3 | -5 | 2
O=C(C1CCCN(Cc2ccccc2C(F)(F)F)C1)N1CCCCC1 (stereo not given) | 5 | -88* | 5 | 5 | 1
Cc1ccc([C@@H]2c3c(C)nn(-c4ccccc4)c3NC(=O)[C@H]2NC(=O)c2cccc(C)c2)cc1 | -3 | / | / | / | /
CCc1nc2ccc(C(=O)NCCOc3ccc(OC)cc3)cn2c1N(CCC(C)C)CCN(C)C | -7 | -89* | 1 | -9 | -28
CCN(CC)S(=O)(=O)c1cc(NC(=S)Nc2cccc(C)c2)ccc1C | 2 | / | / | / | /
CN(C)/C=C/C1=C([N+](=O)[O-])C(c2cccc([N+](=O)[O-])c2)NC(=O)N1 (stereo not given) | 3 | 11 | -83* | -2 | 6
NC(=O)c1ccc(NC(=O)CN2CCN(C(=O)c3ccco3)CC2)cc1 | -2 | 8 | 0 | -3 | 14
COc1cc(OC)cc(C(=O)N2CCN(C3CCN(Cc4ccccc4)CC3)CC2)c1 | -31* | -62* | / | -2 | -6
CC(=O)c1cccc(NC(=O)CSc2nc(=O)[nH]c3c2CCCC3)c1 | 7 | / | / | / | /
